Experimental data taken from the supplement of paper PMC3334620.
In all, about 33,000 sequences were measured (“E-score (-0.5 to 0.5)”: median about -0.01, highest 2% from about 0.26 on). The list comes from a sample in which the highest values are over-represented; it also holds similar and randomly drawn sequences.

Target: Ste12 (UniProt P13574)
Assay: PBM E-score (8-mer binding enrichment) (E-score (-0.5 to 0.5)); higher = stronger / more preferred TF binding
Details: protein concentration: 200 nM; construct: GST-DNA-binding domain
Outline: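 Using PURExpress in vitro transcription/translation, GST-tagged yeast transcription factors were made in full-length or DNA-binding-domain form. These were applied at about 100-200 nM to double-stranded universal all-10-mer Agilent arrays, and bound protein was detected with fluorescent anti-GST. Scans were normalised with masliner before the Universal PBM Analysis Suite assigned E-scores to ungapped eight-base words pooled with their reverse complements.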

UniProt P13574, sequence (P13574 whole entry): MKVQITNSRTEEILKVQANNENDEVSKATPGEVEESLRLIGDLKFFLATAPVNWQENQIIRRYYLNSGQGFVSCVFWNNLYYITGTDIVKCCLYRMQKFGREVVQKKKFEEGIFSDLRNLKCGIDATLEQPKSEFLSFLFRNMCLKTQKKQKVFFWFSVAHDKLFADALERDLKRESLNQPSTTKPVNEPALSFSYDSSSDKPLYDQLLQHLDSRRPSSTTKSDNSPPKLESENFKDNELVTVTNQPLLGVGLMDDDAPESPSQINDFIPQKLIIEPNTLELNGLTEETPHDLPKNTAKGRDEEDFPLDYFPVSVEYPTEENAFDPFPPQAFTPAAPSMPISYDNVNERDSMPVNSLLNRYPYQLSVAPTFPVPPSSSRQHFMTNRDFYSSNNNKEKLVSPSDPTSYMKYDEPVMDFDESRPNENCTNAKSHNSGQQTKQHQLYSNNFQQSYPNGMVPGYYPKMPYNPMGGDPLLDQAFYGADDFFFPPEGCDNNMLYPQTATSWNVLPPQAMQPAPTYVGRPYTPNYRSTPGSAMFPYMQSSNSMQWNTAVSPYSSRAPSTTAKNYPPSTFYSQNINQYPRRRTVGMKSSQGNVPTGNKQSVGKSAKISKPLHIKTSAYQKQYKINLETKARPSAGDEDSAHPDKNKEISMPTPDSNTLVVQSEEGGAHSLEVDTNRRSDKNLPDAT

Sequence | PBM E-score
ACAGAATG | 0.0528
ACCTCCCC | 0.161
AAATGAAA | 0.426
ATTTCACA | 0.205
ATGTTTAA | 0.0895
AATGCTAG | -0.181
ATCACCGG | -0.0135
CTGTTACC | -0.03
CTAAAATA | 0.181
AGCTTGAG | -0.164
ATCAAACC | 0.217
TAGCTGGA | -0.0515
CCTATAGA | 0.00311
GATGAAAC | 0.494
CTAAAAAC | 0.023
AACTCAAG | -0.00801
CATGTTTC | 0.4
ATGCACAG | -0.111
ATGAAACG | 0.484
AACTCAAA | 0.266
GCAATAAA | 0.279
AAATAGAG | 0.0914
AGGTTTCA | 0.451
TTCATAAA | 0.324
AATTAAAT | 0.156

Sequence | PBM E-score
CCATATCC | 0.0086
AGCAAACG | -0.0967
CACTGAAG | -0.03
CTCAACGC | -0.0089
GAAAAATC | 0.201
GCGAAGAC | -0.141
CGAGGGGA | 0.0767
CGTTATAA | 0.143
CTAGATTA | -0.0366
TTACAAAA | 0.301
ATCAACTG | -0.112
CGGATGAA | 0.268
AAAACGGT | 0.152
AAACACAC | 0.243
CGGTTTAA | 0.00247
GAACACTA | -0.13
ATTGGTAC | 0.00439
GGTGAAAA | 0.0914
CGCCCTTA | -0.0507
AGAGCCCC | -0.201
CCTAATGA | 0.13
TATAACAA | 0.215
AACTTTGC | -0.0155
ACATCGAA | 0.0463
AAGCGAGA | 0.108

Sequence | PBM E-score
AAAAGTGT | 0.0304
CTCAAACA | 0.341
CTTGACCC | -0.129
AAATTCTA | 0.0535
CCAATAAA | 0.148
AAAAAGCA | 0.108
AGGAAACG | -0.105
AACTATTA | 0.0788
CAGTGGGC | -0.199
ATAGACGC | 0.0365
AGGTAGAG | -0.0159
AAAAGTTC | 0.0553
AGTGCGGA | 0.0511
ACTCTCCG | -0.0208
ATGTTTCC | 0.178
GAACATAA | 0.148
CGACAGAC | -0.00066
CAAGTCGC | -0.3
AAAAAATC | 0.363
CGCGCGGC | 0.306
AGTAGAAA | 0.297
TACTGAAA | 0.358
AAAATACA | 0.143
GGCACTTA | -0.157
GTCTAAAA | 0.135

Sequence | PBM E-score
AAAAAGCC | 0.229
CAGAATAC | 0.0945
GGAGGGGA | 0.366
CCCCTAGG | -0.254
ACGGGTAC | -0.139
GTATTTCA | 0.1
ACTAGTTA | 0.027
AGTTTCAT | 0.428
CACGTTAC | 0.0456
GCCCACCA | -0.0497
AAATAAAG | 0.172
ATTGAAAA | 0.352
AAAAAATA | 0.267
AATTTTTG | 0.321
AATTTCCG | 0.211
TGCATACA | -0.139
ATTTGTAA | 0.288
CAAAATTA | 0.247
ACGTAAAG | 0.0191
ATTATTAC | 0.269
AATTGAGT | 0.195
ATCCCCTA | -0.0687
AAACGTGT | 0.123
AAACCGCC | 0.212
CACCTAAA | 0.0511

Sequence | PBM E-score
ACGTTGGC | -0.0145
ATTCAAAG | 0.145
CGTTCGCA | -0.119
AAAAAGCG | 0.317
TAAAAACA | 0.223
GAGCATAA | 0.131
AAAATAAT | 0.293
CACGGGCG | 0.00735
AAGCAGCC | -0.078
CTATTAAC | -0.0267
CAAAACGC | 0.229
ACAAATTG | 0.177
TAAGTGCA | -0.104
TGTACAAA | 0.0309
CACTCGCC | -0.0182
ACTTGAAT | 0.0108
GTTCAGAA | -0.0378
TATAAACA | 0.114
GGGGGAAA | 0.241
TTATCAAA | 0.274
CATAGCGG | -0.207
ACTACATG | 0.0147
TCAAACAA | 0.266
ACGGGAGC | -0.111
GGTTAAAA | 0.256

Sequence | PBM E-score
TATGGGAA | 0.0435
ACGCCCCA | 0.239
CTGTTTCC | 0.0865
AGAAACAA | 0.26
CCGCAGCG | -0.033
AGCGATCG | 0.00873
AAAAGAAG | 0.072
GCAATATA | 0.149
AAACTGTA | 0.135
CATGAGCG | -0.0776
GTATCAAC | 0.122
CAAAAGAC | 0.0341
GAGCGAGC | -0.00859
GAAACAGC | 0.232
GAAAACAA | 0.197
CGCAAGGC | 0.049
TCATAAAA | 0.231
AAATTTAG | 0.169
CAACACGC | -0.247
AAACGGCG | 0.149
AAACATAT | 0.273
TAAAAAAA | 0.313
ATGCCTCG | 0.00724
AATAAATA | 0.21
CGCCCACC | 0.139

Sequence | PBM E-score
ACCGCACC | 0.0603
CCGACACA | -0.0323
TTAGGAAA | 0.292
GTTCAGTA | -0.0836
ATATTGAT | 0.248
CTACCACC | -0.102
CCGCCCCG | 0.408
ATCCAATG | -0.165
GCCTAAAC | -0.125
CAATTAGA | 0.102
GATGGGCA | -0.0542
TGGTGAAA | 0.277
AAATCCGG | 0.0201
ATGTAACG | 0.241
CCGCGCGA | 0.169
CTGTCTCA | 0.158
AGCTCAGC | -0.398
AAAACCTA | 0.283
GATATAAA | 0.0834
CGTGGAAA | 0.19
ATCTGAAA | 0.364
TATGAAGA | 0.0389
GCGGGGTA | 0.143
AAAAACCT | 0.263
ATGCCTCC | -0.0978

Sequence | PBM E-score
CCGATTTA | 0.199
CTCCAGAA | -0.152
CGGACCAA | -0.096
AGACCTAG | -0.0522
GTCGCGAC | 0.389
CAACTTTA | 0.161
CAGGCGGG | 0.0689
CTTTGCTA | 0.162
AGTTTGAA | 0.174
CACCCATA | 0.105
CACGAAAG | 0.095
GTTATAAA | 0.218
AAAGAAAG | 0.19
ACTTGAGA | 0.142
ACCTCCAC | -0.0491
TACCAGAA | 0.253
TGCCTGAA | -0.0642
CTTACAAC | 0.0334
ACAAAATG | 0.0682
ATGAAATC | 0.185
CATTTTAC | 0.254
ATAATACC | 0.161
GGCCAAAA | 0.0718
AGCAAACC | 0.194
GTAAAACA | 0.323

Sequence | PBM E-score
GAAACATA | 0.433
AATGATAT | 0.113
ATACGTTG | -0.0291
AAATATTA | 0.352
ACATAGCA | -0.115
ATTTATAC | 0.195
CGAGGACA | -0.0668
AATTTTAC | 0.251
GAAAAAGA | 0.241
TTATGCAA | 0.0901
AGAAAGTA | 0.138
AATTTCAT | 0.0623
AGCTTGAA | -0.0125
TTAACGAA | 0.262
TACTGGAA | 0.182
ATTAAACC | 0.156
CGGGTTAC | 0.0422
AAATAGAT | 0.275
ACAAAAAC | 0.201
CCATGAAA | 0.252
ATGAAAAT | 0.166
CAAAACGA | 0.272
CTCTGAAC | -0.092
ATTAATTC | 0.308
AGATCTCA | 0.0566

Sequence | PBM E-score
CACACTTC | 0.00873
TACAAACA | 0.21
AAAACATA | 0.208
GATTAATA | 0.246
GACTACTC | -0.0788
GGTTTTGA | 0.111
GTGTACAC | -0.224
GTTATGAA | 0.221
AAGTTGAA | 0.134
AACTTATT | 0.333
CTCGACTA | 0.0414
CGAAAAAG | 0.212
AAGAAAAT | 0.254
CTCACCAC | -0.168
TCCTGAAA | 0.25
ATTCCTAG | 0.0776
AAGTTCGT | -0.226
ATCCGAAT | 0.192
GGTTTACA | -0.0303
ATCTACGG | -0.0913
GCTTGATA | 0.083
GATAAAGA | 0.0926
AAAAAACG | 0.269
GTATGAGA | -0.0324
ATACCACG | 0.0272

Sequence | PBM E-score
GAAACGGA | 0.343
AGTTAAAA | 0.286
GGGGTTTA | 0.00666
AACAAAAT | 0.11
TGTTTAAA | 0.26
GACTCTAA | 0.115
CTCTAAAA | 0.0605
AATAAAAT | 0.183
ATGTAACC | 0.143
AGTTGTAA | 0.068
TCATTACA | 0.18
GTGGGGTA | 0.302
AACCCACA | -0.0351
GACATAGA | 0.0743
CCCGGCCG | -0.239
CAAGAAAA | 0.24
AGAAGAGC | -0.161
ACCGTGAT | 0.0763
AACATTTC | 0.0303
AAATATGT | 0.226
GAAATGAA | 0.331
CAGAAAAG | 0.186
AATTTTCG | 0.128
AGAAAACA | 0.152
CTTTATTA | 0.112

Sequence | PBM E-score
CGGGCGGA | -0.012
GGCAATAC | 0.0406
CTGTTACA | 0.378
GAAACATC | 0.355
AACTTATG | 0.0251
ACAATCCG | -0.0367
GCGGCAGA | -0.128
AGGGAGGA | -0.192
TCGTTTAA | 0.155
CGTTCTCA | 0.0637
TCGTGAAA | 0.177
ATAGATCG | 0.0199
AAAAAGAT | 0.271
AAACCCCG | 0.28
TTATCGAA | 0.196
TCTTGAAA | 0.308
CGTTAAAA | -0.00084
ATAAAGCC | 0.00222
ATGTCTTA | 0.134
CATCCCAA | 0.0892
CCAAGAAA | 0.0914
CTTGAGGA | -0.147
GAAAAGCA | 0.0143
ACGGAAAA | 0.177
TCCATAAA | 0.11

Sequence | PBM E-score
ATGGGAAG | -0.0232
ACTGGTTG | 0.0694
GTAAAAAC | 0.206
GGTTGTAA | 0.0372
CCGTTGCA | 0.0898
CAAAAGCG | 0.14
CTCTTATA | 0.267
CAAACGCG | 0.292
TCATGAGA | 0.0861
ATCTCAAT | 0.0795
ACGTTTCT | 0.064
CAAAAGTG | 0.00054
GAAAAACA | 0.21
AACAATAA | 0.301
ATAATTAC | 0.131
AAAGCAAA | 0.148
ATTTGTAG | 0.127
GTTTCAGA | 0.484
GGAAACGA | 0.275
CCCGCCCC | 0.32
CGTGTTGC | 0.0401
GAAACCGA | 0.267
CGGGCGTA | -0.0442
AAATCTGG | 0.21
TCTCAAAA | 0.275

Sequence | PBM E-score
CGCGATGC | -0.182
ATAAAGAC | -0.0448
CTTGAACC | -0.0679
CCCCTCCC | 0.365
ACTGAAAG | 0.175
GGAATGAA | 0.281
CAAACCGA | 0.0295
ACACAAAA | 0.26
GTACCGAA | 0.0964
GAACAAAC | 0.181
GACTTGCC | -0.305
TCAAAAAA | 0.32
ACTTTCAC | 0.139
CGTGTTTC | 0.36
CACTTCGC | 0.0953
CACCGCAC | -0.00376
CTCCCCTA | -0.0541
AAACTTAA | 0.298
CAGGTTTC | 0.361
